The full data set covers some 7,900 targets. This sample favours those with a hit. About 0.6% of all pairs of compound and target were hits.
Key:
Assay in all cases: log2 fold change, soluble protein after heating vs DMSO (PISA); higher = thermal stabilisation; K562 cells, 10 uM, 30 min; active = over 0.2 and 3.5 SD of the protein, either way, in both replicates (recomputed)
IRAK-1-4 Inhibitor I = compound: C1COCCN1CCN2C3=CC=CC=C3N=C2NC(=O)C4=CC(=CC=C4)[N+](=O)[O-] [IRAK-1-4 Inhibitor I]
In short: (§1)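 Aliquots of K562 cells (2×10^6 cells/mL) treated with 10 μM compound for 30 min were heated for 3 min over 48°C-58°C. After pooling and extraction in PBS with 0.5% NP-40 at 4°C, soluble protein from a 21,000xg, 90 min spin was quantified by TMTpro 16plex LC-MS/MS with channel sums equalised. Thermal stability is expressed against control samples, from duplicates, as a log2 fold change.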

ibrutinib = compound: C=CC(=O)N1CCC[C@@H](n2nc(-c3ccc(Oc4ccccc4)cc3)c3c(N)ncnc32)C1 [ibrutinib]
In short: as §1

[1] = compound: CC(=O)c1cnc2ccc(-c3cc(Cl)c(O)c(Cl)c3)nc2c1N[C@H]1CC[C@H](CN(C)C)CC1
In short: as §1

ralimetinib = compound: CC(C)(C)Cn1c(N)nc2ccc(-c3[nH]c(C(C)(C)C)nc3-c3ccc(F)cc3)nc21 [ralimetinib]
In short: as §1

[2] = compound: CC(C)(O)CC(=O)NCCn1ccc2ncnc(Nc3ccc(Oc4cccc(C(F)(F)F)c4)c(Cl)c3)c21
In short: as §1

[3] = compound: CC(C)C1=C2N=C(C=C(N2N=C1)NCC3=CC=CC=C3)NCCCCCCN
In short: as §1

[4] = compound: CC(C)C[C@@H](C=O)NC(=O)[C@H](CC(C)C)NC(=O)[C@H](CC(C)C)NC(=O)OCc1ccccc1
In short: as §1

pinometostat = compound: CC(C)N(C[C@H]1O[C@@H](n2cnc3c(N)ncnc32)[C@H](O)[C@@H]1O)[C@H]1C[C@@H](CCc2nc3cc(C(C)(C)C)ccc3[nH]2)C1 [pinometostat]
In short: as §1

[5] = compound: CC1=C(C(CC(=O)N1)C2=CC=C(C=C2)C(F)(F)F)C(=O)NC3=C(C=C4C(=C3)C=NN4)F
In short: as §1

[6] = compound: CC1=C(C2=C(C=C1)C(=O)C3=CC=CC=C3N2CCCN)C
In short: as §1

Chain of UniProt Q8N5G0 (Q8N5G0 whole entry, looked up): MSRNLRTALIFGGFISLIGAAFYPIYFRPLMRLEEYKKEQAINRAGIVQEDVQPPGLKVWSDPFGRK
Chain of UniProt Q6ZRS2 (Q6ZRS2 whole entry, looked up): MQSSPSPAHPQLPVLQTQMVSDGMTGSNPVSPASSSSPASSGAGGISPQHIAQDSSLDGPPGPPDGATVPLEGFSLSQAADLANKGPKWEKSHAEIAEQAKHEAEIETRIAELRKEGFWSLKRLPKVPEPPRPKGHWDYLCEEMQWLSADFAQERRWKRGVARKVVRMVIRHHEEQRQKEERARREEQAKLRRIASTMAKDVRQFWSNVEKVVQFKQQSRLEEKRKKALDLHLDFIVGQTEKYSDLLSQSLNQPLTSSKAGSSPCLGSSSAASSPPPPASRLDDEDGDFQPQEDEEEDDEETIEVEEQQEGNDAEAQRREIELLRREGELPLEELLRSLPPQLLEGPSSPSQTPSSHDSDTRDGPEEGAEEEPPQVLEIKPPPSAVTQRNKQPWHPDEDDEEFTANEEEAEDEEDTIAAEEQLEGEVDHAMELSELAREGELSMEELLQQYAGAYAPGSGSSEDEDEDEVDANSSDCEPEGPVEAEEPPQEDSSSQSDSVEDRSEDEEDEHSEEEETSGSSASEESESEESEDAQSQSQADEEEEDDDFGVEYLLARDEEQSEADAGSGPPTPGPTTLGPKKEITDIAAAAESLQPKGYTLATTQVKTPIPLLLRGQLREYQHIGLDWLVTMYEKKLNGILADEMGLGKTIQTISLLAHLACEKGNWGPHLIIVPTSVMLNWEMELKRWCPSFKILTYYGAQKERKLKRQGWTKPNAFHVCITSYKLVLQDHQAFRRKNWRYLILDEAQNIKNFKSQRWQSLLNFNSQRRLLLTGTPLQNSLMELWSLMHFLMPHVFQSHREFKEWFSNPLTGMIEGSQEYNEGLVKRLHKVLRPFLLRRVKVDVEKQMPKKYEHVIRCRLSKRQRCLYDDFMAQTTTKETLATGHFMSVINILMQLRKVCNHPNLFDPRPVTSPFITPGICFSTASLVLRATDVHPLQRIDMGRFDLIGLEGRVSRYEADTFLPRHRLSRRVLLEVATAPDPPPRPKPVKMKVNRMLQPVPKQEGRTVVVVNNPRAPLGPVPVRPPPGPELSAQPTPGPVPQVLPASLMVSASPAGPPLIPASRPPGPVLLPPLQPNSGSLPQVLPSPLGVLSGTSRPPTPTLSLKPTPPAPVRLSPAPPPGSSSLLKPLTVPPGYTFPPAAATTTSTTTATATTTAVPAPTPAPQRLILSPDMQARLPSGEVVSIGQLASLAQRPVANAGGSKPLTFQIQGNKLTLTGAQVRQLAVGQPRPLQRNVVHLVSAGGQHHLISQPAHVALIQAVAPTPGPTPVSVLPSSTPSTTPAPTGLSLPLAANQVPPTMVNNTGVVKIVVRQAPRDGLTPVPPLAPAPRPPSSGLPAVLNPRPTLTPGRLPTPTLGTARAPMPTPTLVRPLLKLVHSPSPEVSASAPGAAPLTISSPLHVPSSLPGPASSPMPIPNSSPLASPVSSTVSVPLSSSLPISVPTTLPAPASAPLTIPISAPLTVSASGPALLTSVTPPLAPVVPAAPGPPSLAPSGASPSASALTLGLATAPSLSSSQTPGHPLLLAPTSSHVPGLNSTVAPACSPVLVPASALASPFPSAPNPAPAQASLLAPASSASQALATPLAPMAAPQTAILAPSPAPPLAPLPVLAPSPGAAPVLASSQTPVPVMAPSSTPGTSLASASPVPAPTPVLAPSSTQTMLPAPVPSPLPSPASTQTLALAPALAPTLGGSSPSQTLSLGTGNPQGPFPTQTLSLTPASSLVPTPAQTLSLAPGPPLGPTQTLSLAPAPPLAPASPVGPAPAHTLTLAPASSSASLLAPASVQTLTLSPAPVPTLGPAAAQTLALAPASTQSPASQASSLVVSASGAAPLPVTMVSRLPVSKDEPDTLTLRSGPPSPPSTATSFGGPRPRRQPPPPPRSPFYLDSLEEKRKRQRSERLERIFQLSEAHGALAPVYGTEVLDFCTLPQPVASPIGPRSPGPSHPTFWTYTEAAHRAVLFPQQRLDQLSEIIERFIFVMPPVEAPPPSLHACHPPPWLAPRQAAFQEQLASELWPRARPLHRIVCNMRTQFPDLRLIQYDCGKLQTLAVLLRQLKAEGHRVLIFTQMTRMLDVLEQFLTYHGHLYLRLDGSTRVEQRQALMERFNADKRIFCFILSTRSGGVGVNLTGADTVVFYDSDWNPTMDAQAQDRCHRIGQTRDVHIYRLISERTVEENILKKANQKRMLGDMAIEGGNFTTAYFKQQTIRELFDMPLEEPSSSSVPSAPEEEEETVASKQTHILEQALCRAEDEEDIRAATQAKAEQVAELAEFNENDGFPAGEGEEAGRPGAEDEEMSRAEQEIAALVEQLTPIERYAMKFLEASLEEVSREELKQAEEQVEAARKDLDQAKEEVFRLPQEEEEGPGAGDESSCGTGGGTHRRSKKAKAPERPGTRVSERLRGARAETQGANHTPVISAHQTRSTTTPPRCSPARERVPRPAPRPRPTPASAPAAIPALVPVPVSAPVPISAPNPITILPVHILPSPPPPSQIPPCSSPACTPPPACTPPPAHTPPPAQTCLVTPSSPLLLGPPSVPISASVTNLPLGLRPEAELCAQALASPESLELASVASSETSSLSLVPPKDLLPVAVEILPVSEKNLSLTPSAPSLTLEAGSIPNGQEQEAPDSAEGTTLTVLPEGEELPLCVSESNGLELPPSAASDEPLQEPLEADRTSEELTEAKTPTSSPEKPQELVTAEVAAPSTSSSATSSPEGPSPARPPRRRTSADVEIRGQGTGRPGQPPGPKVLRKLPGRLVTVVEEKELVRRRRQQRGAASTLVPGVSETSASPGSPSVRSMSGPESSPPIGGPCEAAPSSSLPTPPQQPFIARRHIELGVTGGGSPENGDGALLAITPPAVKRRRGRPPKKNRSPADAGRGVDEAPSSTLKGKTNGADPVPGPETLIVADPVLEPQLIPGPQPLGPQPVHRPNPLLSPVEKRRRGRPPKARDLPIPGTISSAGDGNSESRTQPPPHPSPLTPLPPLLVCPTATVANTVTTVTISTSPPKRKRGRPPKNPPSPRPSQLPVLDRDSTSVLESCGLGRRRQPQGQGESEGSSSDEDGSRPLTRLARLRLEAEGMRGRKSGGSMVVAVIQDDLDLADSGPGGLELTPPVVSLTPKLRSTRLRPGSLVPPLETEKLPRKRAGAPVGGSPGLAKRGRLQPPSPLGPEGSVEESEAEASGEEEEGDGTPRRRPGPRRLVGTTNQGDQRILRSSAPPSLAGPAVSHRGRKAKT
Chain of UniProt Q9H5L6 (Q9H5L6 whole entry, looked up): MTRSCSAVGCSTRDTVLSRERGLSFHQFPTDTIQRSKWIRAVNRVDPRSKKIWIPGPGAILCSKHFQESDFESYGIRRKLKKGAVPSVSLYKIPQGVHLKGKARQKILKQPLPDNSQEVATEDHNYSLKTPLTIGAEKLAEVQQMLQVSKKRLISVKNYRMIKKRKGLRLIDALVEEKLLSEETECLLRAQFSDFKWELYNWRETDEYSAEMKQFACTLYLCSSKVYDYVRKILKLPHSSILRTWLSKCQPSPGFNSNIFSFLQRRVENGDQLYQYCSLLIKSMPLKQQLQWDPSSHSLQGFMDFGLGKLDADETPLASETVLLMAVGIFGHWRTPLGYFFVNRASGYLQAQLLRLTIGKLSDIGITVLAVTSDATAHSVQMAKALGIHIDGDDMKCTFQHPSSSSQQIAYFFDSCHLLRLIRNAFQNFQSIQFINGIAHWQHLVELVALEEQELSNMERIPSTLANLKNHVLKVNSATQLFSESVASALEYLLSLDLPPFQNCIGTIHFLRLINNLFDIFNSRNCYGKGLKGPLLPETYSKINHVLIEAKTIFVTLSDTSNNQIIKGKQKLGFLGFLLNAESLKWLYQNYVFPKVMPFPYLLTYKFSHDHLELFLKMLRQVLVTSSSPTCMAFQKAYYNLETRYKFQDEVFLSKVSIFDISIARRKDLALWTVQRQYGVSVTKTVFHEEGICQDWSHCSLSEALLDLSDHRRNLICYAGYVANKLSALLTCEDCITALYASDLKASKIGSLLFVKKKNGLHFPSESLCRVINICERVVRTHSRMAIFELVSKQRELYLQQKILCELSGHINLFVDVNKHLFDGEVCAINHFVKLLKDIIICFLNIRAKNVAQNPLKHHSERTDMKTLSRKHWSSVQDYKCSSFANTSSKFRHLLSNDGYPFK
Chain of UniProt Q969S0 (Q969S0 whole entry, looked up): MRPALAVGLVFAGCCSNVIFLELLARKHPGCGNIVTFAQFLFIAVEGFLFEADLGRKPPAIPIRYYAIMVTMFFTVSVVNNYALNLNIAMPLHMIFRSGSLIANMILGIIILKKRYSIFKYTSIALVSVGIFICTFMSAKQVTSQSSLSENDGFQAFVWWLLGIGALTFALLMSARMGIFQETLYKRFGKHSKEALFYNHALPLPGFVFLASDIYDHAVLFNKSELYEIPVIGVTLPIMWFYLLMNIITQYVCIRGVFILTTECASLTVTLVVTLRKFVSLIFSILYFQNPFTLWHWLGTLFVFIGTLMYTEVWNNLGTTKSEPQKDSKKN
Chain of UniProt Q8WU79 (Q8WU79 whole entry, looked up): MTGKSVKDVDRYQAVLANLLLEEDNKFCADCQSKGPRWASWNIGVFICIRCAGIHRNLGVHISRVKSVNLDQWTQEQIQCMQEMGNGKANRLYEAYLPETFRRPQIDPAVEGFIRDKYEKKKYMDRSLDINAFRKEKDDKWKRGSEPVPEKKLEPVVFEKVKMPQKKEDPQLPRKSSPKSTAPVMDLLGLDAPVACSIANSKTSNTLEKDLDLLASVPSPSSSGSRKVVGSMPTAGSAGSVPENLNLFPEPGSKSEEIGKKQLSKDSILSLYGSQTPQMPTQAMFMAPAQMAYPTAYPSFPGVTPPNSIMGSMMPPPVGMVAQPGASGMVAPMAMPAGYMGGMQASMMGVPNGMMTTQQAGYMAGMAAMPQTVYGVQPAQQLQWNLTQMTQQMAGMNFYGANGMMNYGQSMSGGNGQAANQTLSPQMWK
Chain of UniProt Q9H4I9 (Q9H4I9 whole entry, looked up): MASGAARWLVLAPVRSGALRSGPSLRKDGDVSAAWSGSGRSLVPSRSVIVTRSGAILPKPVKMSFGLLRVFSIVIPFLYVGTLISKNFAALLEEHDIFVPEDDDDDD

Target | log2 fold change (IRAK-1-4 Inhibitor I) | log2 fold change (ibrutinib) | log2 fold change [1] | log2 fold change (ralimetinib) | log2 fold change [2] | log2 fold change [3] | log2 fold change [4] | log2 fold change (pinometostat) | log2 fold change [5] | log2 fold change [6]
SLC30A10 (UniProt Q6XR72) | 0.05 (inactive) | -0.08 (inactive) | -0.019 (inactive) | -0.014 (inactive) | -0.079 (inactive) | 0.035 (inactive) | -0.054 (inactive) | -0.032 (inactive) | 0.035 (inactive) | 0.12 (inactive)
SLC8B1 (UniProt Q6J4K2) | 0.096 (inactive) | -0.091 (inactive) | 0.112 (inactive) | -0.093 (inactive) |  | -0.378 (inactive) | 0.048 (inactive) | 0.019 (inactive) |  | 
TECR (UniProt Q9NZ01) | 0.04 (inactive) | -0.059 (inactive) | 0 (inactive) | -0.061 (inactive) | -0.107 (inactive) | -0.458 (active) | 0.009 (inactive) | 0.024 (inactive) | 0.012 (inactive) | 0.036 (inactive)
TCERG1 (UniProt O14776) | -0.062 (inactive) | -0.073 (inactive) | -0.065 (inactive) | -0.035 (inactive) | -0.172 (inactive) | -0.086 (inactive) | -0.041 (inactive) | -0.039 (inactive) | -0.016 (inactive) | 0.062 (inactive)
SYNE2 isoform 2 (UniProt Q8WXH0) | 0.046 (inactive) | -0.037 (inactive) | 0.059 (inactive) | 0.01 (inactive) |  | 0.078 (inactive) | 0.059 (inactive) | -0.024 (inactive) | 0 (inactive) | 0.044 (inactive)
SMAP2 (UniProt Q8WU79) | 0.04 (inactive) | -0.027 (inactive) | 0.039 (inactive) | 0.048 (inactive) | -0.039 (inactive) | 0.02 (inactive) | 0.137 (inactive) | 0.015 (inactive) | -0.025 (inactive) | 0.004 (inactive)
SLC39A11 (UniProt Q8N1S5) | 0.092 (inactive) | 0.066 (inactive) | 0.051 (inactive) | 0.012 (inactive) |  | -0.117 (inactive) | -0.051 (inactive) | -0.085 (inactive) | -0.024 (inactive) | 0.07 (inactive)
SRCAP (UniProt Q6ZRS2) | -0.42 (active) | 0 (inactive) |  | 0.036 (inactive) |  | 0.046 (inactive) | 0.12 (inactive) | 0.037 (inactive) | 0.078 (inactive) | 0.103 (inactive)
TAOK2 (UniProt Q9UL54) | -0.132 (inactive) |  |  | 0.09 (inactive) | -0.041 (inactive) | 0.083 (inactive) | 0.001 (inactive) | 0.031 (inactive) | -0.044 (inactive) | 0.127 (inactive)
SREBF1 isoform 4 (UniProt P36956) | 0.008 (inactive) | 0.025 (inactive) |  |  | -0.404 (inactive) | -0.077 (inactive) |  | -0.088 (inactive) |  | 
SNX2 isoform 2 (UniProt O60749) | 0.091 (inactive) | 0.151 (inactive) | -0.039 (inactive) |  | -0.377 (inactive) |  |  | -0.094 (inactive) |  | 
SMDT1 (UniProt Q9H4I9) | 0.039 (inactive) | 0.036 (inactive) | -0.026 (inactive) |  | -0.012 (inactive) |  |  | -0.043 (inactive) |  | 0.027 (inactive)
TC2N (UniProt Q8N9U0) |  |  | -0.486 (inactive) | -0.036 (inactive) |  |  | 0.028 (inactive) |  | -0.364 (inactive) | 0.014 (inactive)
SLC46A1 (UniProt Q96NT5) |  |  | -0.008 (inactive) |  |  | -0.04 (inactive) |  |  |  | -0.049 (inactive)
SLC35B4 (UniProt Q969S0) | 0.092 (inactive) | 0.023 (inactive) | 0.184 (inactive) |  | 0.098 (inactive) | -0.02 (inactive) |  | -0.056 (inactive) | -0.055 (inactive) | 0.059 (inactive)
TATDN2 (UniProt Q93075) | -0.006 (inactive) | 0.072 (inactive) | -0.402 (active) |  | 0.102 (inactive) | 0.058 (inactive) |  | 0.047 (inactive) | -0.023 (inactive) | -0.218 (inactive)
STK17B (UniProt O94768) | -0.12 (inactive) | -0.235 (inactive) |  |  |  | -0.262 (inactive) |  | 0.033 (inactive) |  | 
SLC35F6 (UniProt Q8N357) |  | -0.002 (inactive) | -0.016 (inactive) | -0.18 (inactive) | 0.061 (inactive) | -0.22 (inactive) | 0.319 (inactive) |  | -0.177 (inactive) | 0.078 (inactive)
SPIN4 (UniProt Q56A73) | 0.07 (inactive) |  |  |  |  | -0.079 (inactive) |  | 0.051 (inactive) |  | 
SRC isoform 2 (UniProt P12931) | -0.018 (inactive) |  | -0.251 (inactive) | -0.136 (inactive) | -0.22 (inactive) | 0.159 (inactive) | 0.05 (inactive) | 0.087 (inactive) | 0.067 (inactive) | 0.02 (inactive)
SRSF6 (UniProt Q13247) | -0.082 (inactive) | -0.072 (inactive) | -0.167 (inactive) |  | 0.234 (inactive) | -0.086 (inactive) |  | 0.116 (inactive) | 0.003 (inactive) | -0.744 (inactive)
SLC39A1 (UniProt Q9NY26) |  |  |  |  |  | -1.06 (active) |  |  |  | 
TCOF1 isoform 3 (UniProt Q13428) |  |  |  | 0.522 (inactive) | -0.095 (inactive) | -0.01 (inactive) | 0.176 (inactive) |  |  | -0.642 (inactive)

Target | log2 fold change (IRAK-1-4 Inhibitor I) | log2 fold change (ibrutinib) | log2 fold change [1] | log2 fold change (ralimetinib) | log2 fold change [2] | log2 fold change [3] | log2 fold change [4] | log2 fold change (pinometostat) | log2 fold change [5] | log2 fold change [6]
SMARCB1 (UniProt Q12824) | -0.082 (inactive) |  |  |  |  |  |  | 0.179 (inactive) |  | -0.031 (inactive)
TDP1 (UniProt Q9NUW8) |  |  |  |  |  | 0.156 (inactive) |  |  |  | 
SMPD4 isoform 2 (UniProt Q9NXE4) | 0.016 (inactive) | -0.156 (inactive) | 0.196 (inactive) |  |  |  |  | 0 (inactive) |  | 0.115 (inactive)
TBC1D2 (UniProt Q9BYX2) |  |  | -0.208 (inactive) |  | 0.007 (inactive) |  |  |  |  | 
TACC2 (UniProt O95359) |  | -0.058 (inactive) | 0.054 (inactive) | 0.108 (inactive) |  | -0.205 (inactive) | -0.007 (inactive) |  | 0.069 (inactive) | 0.058 (inactive)
TK1 (UniProt K7ERV3) |  | -0.033 (inactive) | -0.071 (inactive) | -0.025 (inactive) | -0.122 (inactive) |  | 0.078 (inactive) |  | 0.004 (inactive) | -0.037 (inactive)
STK11IP (UniProt Q8N1F8) | -0.248 (inactive) | 0.027 (inactive) | -0.02 (inactive) |  | -0.131 (inactive) | -0.932 (active) |  | 0.168 (inactive) | 0.1 (inactive) | -0.183 (inactive)
TIMM10B (UniProt Q9Y5J6) |  | -0.008 (inactive) | -0.231 (inactive) | 0 (inactive) | -0.07 (inactive) | -0.197 (inactive) | -0.126 (inactive) |  | 0.017 (inactive) | 0.089 (inactive)
SNX15 (UniProt Q9NRS6) | -0.031 (inactive) | -0.112 (inactive) | -0.111 (inactive) | -0.051 (inactive) |  |  | 0.021 (inactive) | -0.069 (inactive) | -0.099 (inactive) | -0.016 (inactive)
TAF6L (UniProt Q9Y6J9) |  |  | 0.054 (inactive) | -0.092 (inactive) |  | 0.023 (inactive) | 0.122 (inactive) |  | 0.118 (inactive) | -0.03 (inactive)
TCOF1 isoform 6 (UniProt Q13428) | 0.041 (inactive) | 0.12 (inactive) |  | 0.225 (inactive) |  | 0.092 (inactive) | -0.127 (inactive) | -0.121 (inactive) | 0 (inactive) | -0.155 (inactive)
THAP9 (UniProt Q9H5L6) | 0.07 (inactive) | 0.002 (inactive) | -0.105 (inactive) | 0.178 (inactive) |  |  | -0.025 (inactive) | -0.035 (inactive) | 0.027 (inactive) | 
SMIM20 isoform 2 (UniProt Q8N5G0) |  | -0.01 (inactive) | -0.023 (inactive) | -0.056 (inactive) | -0.061 (inactive) | 0.024 (inactive) | 0.006 (inactive) |  | 0.05 (inactive) | -0.058 (inactive)
TMBIM1 (UniProt Q969X1) |  | 0.037 (inactive) | -0.126 (inactive) | 0.264 (inactive) | 0.16 (inactive) | -0.066 (inactive) | -0.166 (inactive) |  | -0.107 (inactive) | 0.089 (inactive)
SP2 (UniProt Q02086) | -0.126 (inactive) |  | -0.472 (inactive) |  |  |  |  | 0.212 (inactive) |  | 
TM7SF2 (UniProt O76062) |  |  |  | -0.106 (inactive) |  | -0.124 (inactive) | -0.01 (inactive) |  | -0.134 (inactive) | 
SLC9A6 isoform 3 (UniProt Q92581) |  | -0.012 (inactive) | 0.004 (inactive) |  |  | 0.051 (inactive) |  |  |  | 0.075 (inactive)
SUN1 isoform 9 (UniProt O94901) | -0.028 (inactive) |  | -0.114 (inactive) | 0.067 (inactive) | 0.115 (inactive) | -0.149 (inactive) | 0.042 (inactive) | 0.128 (inactive) | 0.127 (inactive) | -0.05 (inactive)
TENT5C (UniProt Q5VWP2) | 0.136 (inactive) | 0.008 (inactive) |  | -0.119 (inactive) |  | 0.18 (inactive) | 0.03 (inactive) | -0.028 (inactive) | -0.018 (inactive) | -0.014 (inactive)
SPAG9 isoform 4 (UniProt O60271) | -0.027 (inactive) | 0.349 (inactive) | 0.14 (inactive) | 0.191 (inactive) |  | -0.202 (inactive) | 0.049 (inactive) | 0.061 (inactive) | -0.003 (inactive) | -0.243 (inactive)
SNRK (UniProt Q9NRH2) | -0.126 (inactive) |  |  |  |  |  |  | -0.087 (inactive) |  | 
SLC35B1 isoform 2 (UniProt P78383) | -0.067 (inactive) | 0.09 (inactive) |  | -0.184 (inactive) | -0.217 (inactive) | -0.04 (inactive) | 0.038 (inactive) | 0.065 (inactive) | -0.086 (inactive) | 0.011 (inactive)

Source: the supplement of paper PMC10849652
